In all, about 350,000 compounds went through this assay and about 31,000 (8.9%) were called active. About 15% were inconclusive and are not listed. Calls follow the shape of the dose curve; as a rule, active = well fitted inhibition curve with a large enough effect; inconclusive = small, poorly fitted or top-dose-only effect; inactive = no such curve, though single readings can be large or run the other way. Shown is part of a subset that was picked to be rich in actives.
Target: Histone-lysine N-methyltransferase EHMT2 (Homo sapiens) (UniProt Q96KQ7)
Test: qHTS Assay for Inhibitors of Histone Lysine Methyltransferase G9a; also: nearly all actives have a fitted effect of over 75% in size
Details: G9a H3K9 monomethylation, AlphaScreen, 2 h; series mostly up to 59 µM
How it was run: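 Compounds were preincubated with 20 nM G9a for 15 min, after which biotinylated H3K9 peptide (500 nM) and SAM (20 uM) started a 2 h room-temperature reaction. Monomethylated product was quantified by antibody-based AlphaScreen chemiluminescence.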
% is scaled to controls: 0 for no effect and ±100 for the full control effect; potency is read from the fitted curve at half-maximal effect.

Sequence of Histone-lysine N-methyltransferase EHMT2 (Homo sapiens) (Q96KQ7 913-1193 limits assumed): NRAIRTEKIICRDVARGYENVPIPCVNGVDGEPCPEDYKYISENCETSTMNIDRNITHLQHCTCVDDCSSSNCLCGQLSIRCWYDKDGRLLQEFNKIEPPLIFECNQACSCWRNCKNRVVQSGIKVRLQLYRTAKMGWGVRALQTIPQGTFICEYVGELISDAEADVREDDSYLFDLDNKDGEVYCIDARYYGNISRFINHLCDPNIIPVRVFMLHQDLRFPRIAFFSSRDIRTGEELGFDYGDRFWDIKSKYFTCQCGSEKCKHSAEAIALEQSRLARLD

Potency, active:
COc1ccccc1CSc1ncc(-c2ccc([N+](=O)[O-])cc2)[nH]1 8.91 µM
COC(=O)c1sc(=S)n(-c2ccccc2)c1N 3.16 µM
COC(=O)CNC(c1ccccc1Cl)c1cc(Br)ccc1NC(=O)CCN1CCOCC1 (configuration not stated) 39.8 µM
COc1ccc(Cn2c(=S)[nH]c3cc(C(=O)NCCCN4CCOCC4)ccc3c2=O)cc1 10 µM
C(=N/N1CCN(c2ccccc2)CC1)/c1cccs1 10 µM
C=CCn1c(CCNC(=O)c2cccs2)n[nH]c1=S 11.2 µM
CCOc1ccc(N2C(=O)/C(=C/c3ccc(C)o3)N(C)C2=S)cc1 3.55 µM
C=CCn1c(SCn2nnc3ccccc3c2=O)nnc1-c1ccc(Cl)cc1 44.7 µM
Cc1cc(C)nc(S/C=C/C(=O)c2ccccc2)n1 22.4 µM
CCCCCC(=O)NC(=S)NNC(=O)c1ccc([N+](=O)[O-])cc1 8.91 µM
CCOC(=O)c1ccccc1N1C(=O)C2Sc3[nH]c(=O)sc3C(/C=C/c3ccccc3)C2C1=O (configuration not stated) 3.16 µM

Potency, inactive:
O=C(NCCN1CCOCC1)c1ccc2c(c1)ncn2C1CCCC1
COc1ccc(-n2c(C)nc3c(cnn3-c3ccc(F)cc3)c2=O)cc1
Cc1cnc(CN(C)C(=O)CC2C(=O)NCCN2Cc2cccc(F)c2F)[nH]1 (configuration not stated)
CCCOC(=O)CC1C(=O)NCCN1Cc1ccc(F)cc1 (configuration not stated)
CN(C(=O)CC1C(=O)NCCN1Cc1ccc(F)cc1Cl)C1CCCCC1 (configuration not stated)
CC(C)c1nc(CNC(=O)CC2C(=O)NCCN2Cc2ccoc2)cs1 (configuration not stated)
CN(CCc1ccccn1)C(=O)c1ccc(OC2CCN(CCc3ccccc3)CC2)cc1
CC(C)C(=O)Nc1c2c(nn1-c1ccccc1)CSC2
O=C(Nc1ccccc1N1CCOCC1)c1ccc(OCc2cscn2)cc1
Cc1ccccc1NC(=O)c1cc2c([nH]c1=O)CC(C)(C)CC2=O
Cc1ccc(-c2csc(NC(=O)Cc3cccs3)n2)cc1C
CCCNC(=O)c1ccc2c(c1)ncn2-c1ccc(C)cc1C
CCOC(=O)C1(CCOc2ccccc2)CCN(Cc2ccc(C#CCCO)cc2)CC1
O=c1cc(COc2cccc(C(F)(F)F)c2)nc2sc3c(n12)CCCC3
COc1ccc(C(=O)Nc2ccccc2C(=O)NCc2ccco2)cc1
COc1ccc(NC(=O)CN(C)C(=O)c2ccc(COc3ccccc3)o2)cc1
C[C@H]1[C@H]2c3nc4ccccc4n3C[C@H]1ON2C1CCCCC1
CCS(=O)(=O)Nc1ccc(C2=NN(C(C)=O)C(c3cccs3)C2)cc1 (configuration not stated)
CS(=O)(=O)Nc1ccc(C2=NN(S(C)(=O)=O)C(c3cccs3)C2)cc1 (configuration not stated)
CCCCN(CCCC)CCCNC(=O)CN1C(=O)COc2ccc(S(=O)(=O)N3CCC(C)CC3)cc21
C/C(=N\NC(=O)NC1CCCCC1)c1ccc(OC(F)F)cc1OC(F)F
Cc1ccc(/C=N/NC(=O)Cn2ccc(C(F)(F)F)n2)o1
CCC(C)N(C(=O)CSc1nnnn1-c1ccccc1OC)C1CCS(=O)(=O)C1 (configuration not stated)
O=C(Nc1ccc(Cl)c(Cl)c1)c1ccccc1NC(=O)C1CC=CCC1C(=O)O (configuration not stated)
COc1ccc(C)cc1NC(=O)CNCc1cccs1
Cc1cn(C)c(CC(=O)NCc2ccc(Cl)cc2)c1C(=O)O
CCC(=O)Nc1sc(C(=O)N2CCCCC2)c(C)c1C#N
Cc1nn(C)c(Oc2ccccc2)c1[N+](=O)[O-]
COc1ccc2[nH]cc(CCN3C(=O)c4ccc(C(=O)O)cc4C3=O)c2c1
COc1ccccc1CC(=O)Nc1ccc([N+](=O)[O-])cc1OC
O=C(NCCCn1ccnc1)c1ccccc1F
Cc1oc(-c2ccccc2F)nc1CN1CCC(C(=O)NCCc2ccc(Cl)cc2)CC1
O=C(CSc1nnc(-c2ccncc2)n1C1CCCCC1)Nc1ccccc1
O=C(c1ccccc1)c1ccc(OCC(O)CN2CCCC2)cc1 (configuration not stated)
COc1cccc(C2/C(=C(/O)c3ccncc3)C(=O)C(=O)N2CCCN(C)C)c1 (configuration not stated)
O=C(C1CCC(=O)N(C2CC2)C1)N1CCN(c2ccc(Cl)cc2)CC1 (configuration not stated)
COCC(C)NS(=O)(=O)c1ccc(N2CCCCS2(=O)=O)cc1 (configuration not stated)
CCN(CC)c1ccc(C(=O)NNC(=O)CCc2nc3ccccc3c(=O)[nH]2)cc1
CCOc1ccc(S(=O)(=O)N2CCC(C(=O)OCc3ccc(OC)cc3)CC2)cc1
CC1CCCN(Cc2c(O)ccc3c(=O)c(Oc4ccc(C(C)(C)C)cc4)c(C(F)(F)F)oc23)C1 (configuration not stated)

activity, negative = inhibition, inactive:
C=CCC1=C/C(=C\c2c(N)n3nc(CC(=O)N4CCOCC4)sc3nc2=O)C=C(OC)C1=O -45.8% [at 102 µM]
O=C(Nc1ccc2c(c1)OCCO2)C1CCCC1 2.92% [at 12.7 µM]
O=C(c1cccc(F)c1)N1CCN(c2ccc([N+](=O)[O-])c(N3CCCCC3)c2)CC1 21.2% [at 0.501 µM]
O=C(Nc1ccc(S(=O)(=O)N2CCCCC2)cc1)c1cnccn1 0.273% [at 102 µM]
CN(C(=O)COC(=O)c1cc(=O)[nH]c2ccccc12)C1CCCCC1 -20.6% [at 2.33 µM]
CSc1ccccc1OCc1cc(C(=O)N2C[C@H]3CC[C@H]2C3)no1 39.3% [at 102 µM]
O=C(/C=C/c1cccc([N+](=O)[O-])c1)OCC(=O)N1CCOCC1 12.5% [at 12.7 µM]
CCOc1ccc(CCNC(=O)COC(=O)CCS(=O)(=O)c2ccc(C)cc2)cc1OCC -3.67% [at 0.501 µM]
Cc1nn(C(C)C(=O)NCCC2=CCCCC2)c(=O)c2nn(-c3ccccc3)c(C)c12 (configuration not stated) 18.6% [at 102 µM]
CCCn1nc(C(=O)OCc2nc(N)nc(Nc3ccccc3C)n2)c2ccccc2c1=O -4.37% [at 12.7 µM]
O=C1C=C(c2cccc(Cl)c2O)C[C@@H](c2ccc(F)cc2)C1 4.95% [at 0.501 µM]

Source: PubChem BioAssay AID504332 (National Center for Advancing Translational Sciences (NCATS), 2011)
